High-throughput results: PubChem BioAssay, Johns Hopkins Ion Channel Center
KCNQ2 inh – rat KCNQ2 potassium channel inhibitors, primary screen, cell-based, CHO-K1, FluxOR thallium flux, B-score; 20 min; hits give low values; AID 2156, 2009; B-score at 10 µM; actives 1.1% (n = 310,000);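 active = fluorescence ratio B-score at most minus 3 library SDs, with starting brightness B-score within 2 library SDs, cut at about -5.5 in these data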
Target sequence (O88943 whole entry, looked up): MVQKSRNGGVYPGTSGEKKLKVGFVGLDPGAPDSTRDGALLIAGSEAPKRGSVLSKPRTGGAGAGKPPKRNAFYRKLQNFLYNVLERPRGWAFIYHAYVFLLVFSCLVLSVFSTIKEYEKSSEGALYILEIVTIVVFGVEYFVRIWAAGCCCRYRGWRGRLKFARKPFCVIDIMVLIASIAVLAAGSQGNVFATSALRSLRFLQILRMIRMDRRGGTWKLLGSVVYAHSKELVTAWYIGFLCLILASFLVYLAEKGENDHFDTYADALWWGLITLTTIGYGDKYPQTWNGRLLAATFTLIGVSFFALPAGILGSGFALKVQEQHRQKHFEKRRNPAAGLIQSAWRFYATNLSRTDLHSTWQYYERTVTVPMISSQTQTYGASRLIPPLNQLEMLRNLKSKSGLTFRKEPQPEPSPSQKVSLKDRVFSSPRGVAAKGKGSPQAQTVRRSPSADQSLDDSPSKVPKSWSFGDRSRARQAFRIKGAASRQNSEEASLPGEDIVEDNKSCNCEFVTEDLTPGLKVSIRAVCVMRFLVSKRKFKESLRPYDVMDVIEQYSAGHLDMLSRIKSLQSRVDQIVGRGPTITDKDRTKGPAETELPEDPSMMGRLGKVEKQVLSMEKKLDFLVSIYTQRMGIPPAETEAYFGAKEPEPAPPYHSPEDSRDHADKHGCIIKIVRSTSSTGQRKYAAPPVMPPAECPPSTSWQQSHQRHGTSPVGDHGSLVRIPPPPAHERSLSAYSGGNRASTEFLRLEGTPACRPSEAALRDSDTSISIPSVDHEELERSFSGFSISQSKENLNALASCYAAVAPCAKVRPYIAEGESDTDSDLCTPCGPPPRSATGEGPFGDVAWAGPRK
KCNQ2 pot – potentiators of rat KCNQ2 potassium channel; B-score at 10 µM; Potassium voltage-gated channel subfamily KQT member 2 (Rattus norvegicus), O88943; actives 0.54% (n = 310,000); CHO-K1 KCNQ2, FluxOR thallium flux fluorescence; hits give high values; AID 2239, 2010;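 active = fluorescence ratio B-score at least 3 SD of library B-scores, with initial fluorescence B-score within 3 of them, cut at about 5.3 in these data; same plate scores as AID 2156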;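 note: B-score of peak minus minimum over baseline fluorescence ratio after K+ and Tl+ stimulus; positive B-score means potentiation of KCNQ2 with more thallium influx and brighter signal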
Starred values were filed as active, the others as inactive; i = inactive; . = no result given. Only some compounds are listed: those with a hit (about 1.6% of all), similar ones and a draw of the others.

SMILES	KCNQ2 inh	KCNQ2 pot
CCOC(=O)CNC(=S)N(Cc1ccco1)Cc1ccccc1Cl	-6.5*	-6.5
COc1ccc(-n2nc3c(c2NC(=O)c2cc4ccccc4o2)CS(=O)(=O)C3)cc1	i	.
CC(C)SCCCOc1ccc(C(C)(C)C)cc1	-5.8*	-5.8
Cc1ccc(CN(Cc2ccccn2)C(=O)Nc2ccc(C)c(C)c2)cc1	-6.8*	-6.8
CN1CC(=O)N(CC(=O)Nc2cc(Cl)cc(Cl)c2)C1=O	i	0.03
COc1ccccc1OCC(=O)N/N=C/c1c(O)ccc2ccccc12	-6*	-6
O=C(Nc1ccc(C(F)(F)F)cc1)N1CCN(c2ccnc3cc(Cl)ccc23)CC1	i	.
O=S(=O)(c1ccc(F)cc1)N1CCN(S(=O)(=O)c2cccs2)CC1	i	.
CC(C)N1CCc2c(sc(NC(=O)c3nc4ccccc4s3)c2C(N)=O)C1	i	.
O=C(NCCc1cn2ccccc2n1)c1cc(COc2ccc3ncccc3c2)on1	-6*	-6
Cc1ccc(S(=O)(=O)N2CCN=C2SCc2ccc(Cl)c(Cl)c2)cc1	i	.
CCOc1ccc(NC(=O)/C(C=Nc2ccccc2)=C(\C)O)cc1	i	.
Cc1noc(C)c1C(=O)N1CCCC(C(=O)c2cccc(C(F)(F)F)c2)C1 (centres undefined)	i	.
CN(C)CCN(C(=O)c1ccc2ccccc2c1)c1nc2c(F)cccc2s1	i	.
COc1ccc(-c2cc(C(=O)N(C)Cc3ccccc3F)c3ccccc3n2)cc1OC	i	.
COc1cccc(C(=O)N/N=c2\sc3ccccc3n2C)c1	i	2.1
CC(C)c1ccccc1OCC(=O)Nc1ccccc1C(=O)N1CCOCC1	i	.
O=C(c1ccccc1)n1c(=O)cc[nH]c1=O	i	0.23
O=C(c1cc(C(=O)NCCc2ccccc2)c(=O)n(CCc2ccccc2)c1)c1cc(Cl)ccc1O	-6.4*	-6.4
Cc1ccc(NC(=O)c2ccc(S(=O)(=O)NCc3cccnc3)cc2)c(C)c1	i	.
Cc1oc(-c2ccc(-c3ccccc3)cc2)nc1CN(CCO)C(C)C	i	.
CCCN(CCC)CC(O)Cn1cc(/C=C/C(=O)c2ccccc2)c2ccccc21 (centres undefined)	-6.3*	-6.3
CC(Oc1ccccc1)C(=O)Nc1cccc(-c2nc3ccccc3[nH]2)c1 (centres undefined)	-5.6*	-5.6
COc1ccc(Br)cc1CNC(=O)c1ccc2c(c1)N(C)CCS2	-6.4*	-6.4
O=C(Nc1nc2c(F)cccc2s1)c1ccco1	i	0.45
SMILES	KCNQ2 inh	KCNQ2 pot
O=C(CSc1ncn[nH]1)N1N=C2/C(=C/c3ccccc3)CCCC2C1c1ccccc1 (centres undefined)	-5.7*	-5.7
COc1ccccc1NC(=S)NCCc1ccc(Cl)cc1	-6.2*	-6.2
Cc1ccc(SCC(=O)Nc2ccc(S(N)(=O)=O)cc2)cc1	i	.
CCNC(=O)COc1ccc(/C=N/NC(=O)c2cccnc2)cc1OC	i	0.09
CC(=O)N1NC(=Nc2ccccc2)SC1(C)C	i	3.1
CN(C(=O)c1nn(C)c2c1CSc1ccccc1-2)c1ccc(F)cc1	-6.5*	-6.5
Cc1ccc(OCCNCc2ccccc2)c(C)c1	i	.
COc1ccc(CCNCC(O)c2ccccc2)cc1 (centres undefined)	i	0.85
COc1cccc(NC(=O)CSc2nc3c(sc4ccccc43)c(=O)n2CCCN2CCCC2)c1	-6.7*	-6.7
CN(CC(=O)NC(c1ccccc1)c1ccccc1)Cc1nc2ccccc2c(=O)[nH]1	-6.6*	-6.6
C=CCn1c(COc2ccc(Cl)cc2)nnc1SCc1ccc(C#N)cc1	i	.
CCS(=O)(=O)N1Cc2ccccc2CC1C(=O)NC(C)C12CC3CC(CC(C3)C1)C2 (centres undefined)	i	.
CC12CCC(=O)N1C(C(=O)O)Cc1c2[nH]c2ccccc12 (centres undefined)	i	.
COc1ccc(N2C3=C(CC4=C2CC(C)(C)CC4=O)C(=O)CC(C)(C)C3)cc1	-10*	-10
Fc1ccc(NC(=S)N2CCN(c3ccccn3)CC2)cc1Cl	i	.
CCc1nc(N2CCCCC2C)c2oc3ccccc3c2n1 (centres undefined)	-7.5*	-7.5
CCc1ccc(NC(=O)Cn2cnc3sc(C)c(S(=O)(=O)N4CCOCC4)c3c2=O)cc1	i	0.01
Clc1ccc(CSc2nncn2-c2ccc3c(c2)OCCO3)cc1	-7.7*	-7.7
COc1ccccc1NC(=O)Cn1ccn(-c2cccc3ccccc23)c(=O)c1=O	i	.
CCOCCCN(Cc1ccco1)S(=O)(=O)c1csc(C(N)=O)c1	i	.
Cc1ccc(-c2csc3ncn(-n4c(C)ccc4C)c(=O)c23)o1	-6.6*	-6.6
CC(NC(=O)CCn1ccc2cc(S(=O)(=O)N3CCCC3)ccc21)c1ccccc1 (centres undefined)	i	.
CC1CC(C)CN(C(=O)C2CCN(S(=O)(=O)N3CCC4(CC3)OCCO4)CC2)C1 (centres undefined)	i	1.7
CN1CCN(CCCNC(=O)c2ccc(CSCc3cccc(Cl)c3)o2)CC1	i	1.2
N#Cc1ccc(-c2nc3cc(Cl)ccc3c(=O)n2O)cc1	i	4.7
SMILES	KCNQ2 inh	KCNQ2 pot
CCOC(=O)CCc1c(C(=O)OCC)[nH]c(CC)c1C(=O)OCc1ccccc1	i	.
O=C(c1cn(-c2ccccc2)nc1-c1cccnc1)N1CCCC(C(F)(F)F)C1 (centres undefined)	i	0.83
O=C(NCCCN1CCCC1=O)c1ccc([N+](=O)[O-])s1	i	0.49
Cc1cc(-c2nnc(SCC(=O)Nc3ccc(Br)cc3F)n2N)n[nH]1	i	0.43
CN1C(=O)/C(=C/c2cn(CC(=O)N3CCCCC3)c3ccccc23)c2ccccc21	i	.
CN1/C(=C\C=O)C(C)(C)c2ccccc21	i	1.5
CCOC(=O)C1=NN(C(=O)c2ccc(OC)cc2)C(O)(c2ccc(Cl)cc2)C1 (centres undefined)	i	16*
O=C(NCc1ccc2c(c1)OCO2)C1CCN(S(=O)(=O)c2cccs2)CC1	i	1.1
CN(C)CCOc1ccc(C(C)(C)c2ccccc2)cc1	i	.
CCOC(=O)c1ccccc1NC(=O)CSc1nnc(COc2ccccc2C)n1C	-7.1*	-7.1
Cc1cccc(-c2nc(CN3CCCC(C(=O)NC4CCCCC4)C3)c(C)o2)c1 (centres undefined)	i	.
Cc1ccc(-n2c(SCc3cn4ccsc4n3)nc3ccccc3c2=O)cc1	-5.6*	-5.6
Cc1cc(C)n(CC(O)COc2ccccc2C(=O)Nc2ccccc2)n1 (centres undefined)	-6.6*	-6.6
